CaV13 ICDI inh: Disruptors of the CACNA1D IQ motif to Ca2+-dependent inactivation inhibitor domain association, primary screening, Förster resonance energy transfer in intact living …. HEK cells, CFP/YFP FRET ICDI-IQ, plate reader, 10 min; percent FRET-ratio fall versus neutral wells. inhibition, % at 12.3 µM. actives 0.098% (n = 340,000). AID 743397;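 active means mean replicate inhibition of at least 30% and at least 1% of replicates passing that level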;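 further: 0% = median of the neutral control wells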
NSD2 inh: NSD2 (human) methyltransferase inhibition. O96028. NSD2 peptide methylation, AlphaScreen, 120 min. inhibition, % at 12.5 µM. actives 0.54% (n = 310,000). AID 743445; in the data active means inhibition above about 50%
Vif inh: inhibitors of HIV Vif. HEK293T cells, Vif self-association by quenched fluorescence, imaging, 24 h. inhibition, % at 7.49 µM. actives 0.35% (n = 340,000); in the data active means inhibition above about 50%, passing the limit was not always enough
Pemphigus Ab inh: human desmoglein-3 autoantibody binding inhibition. DSG3-coupled beads, scFv-anti-DSG3-GFP binding, flow cytometry; active compounds read low. binding (percent of control), % at 10 µM. actives 0.48% (n = 310,000);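 active means binding more than 3 SD below its plate's average and above zero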;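 further: hits lower antibody fragment binding to DSG3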
N-glyco inh: N-linked glycosylation inhibition; D54 ERlucT glycosylation luciferase reporter, 24 h; percent of 100 nM tunicamycin response; reporter increase, % at 12.5 µM; actives 0.23% (n = 360,000);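 active means mean luciferase reporter signal, scaled so untreated is 0 and the glycosylation-blocking control 100, at or above a set limit in every replicate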;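 further: luciferase carries N-glycosylation sites so blocking glycosylation raises the light; 0% = median of neutral control wells and 100% = median of 100 nM tunicamycin wells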
ATG4B inhibitor: blocks human ATG4B protease cleavage of LC3 substrate | Q9Y4P1 | ATG4B cleavage of LC3-PLA2, NBD-HPC fluorescence, 1 h | inhibition, % at 8.33 µM | actives 0.51% (n = 340,000); in the data active means inhibition above about 40%
Target sequence (Q9Y4P1 whole entry, looked up): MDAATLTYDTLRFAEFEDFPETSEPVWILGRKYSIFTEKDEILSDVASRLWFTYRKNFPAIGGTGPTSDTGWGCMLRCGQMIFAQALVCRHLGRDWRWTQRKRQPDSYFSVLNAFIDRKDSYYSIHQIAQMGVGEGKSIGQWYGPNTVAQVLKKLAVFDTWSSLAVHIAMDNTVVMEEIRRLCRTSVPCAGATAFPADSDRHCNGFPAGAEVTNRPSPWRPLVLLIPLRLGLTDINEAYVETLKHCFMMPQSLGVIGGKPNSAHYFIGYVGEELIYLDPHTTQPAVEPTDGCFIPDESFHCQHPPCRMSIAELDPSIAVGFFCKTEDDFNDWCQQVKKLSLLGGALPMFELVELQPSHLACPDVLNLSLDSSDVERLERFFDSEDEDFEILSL
An asterisk follows results filed as active; / = not tested or not shown; + = active, no number. Hits are enriched below; roughly 1.9% of the tested compounds scored in any of these assays.

SMILES	CaV13 ICDI inh	NSD2 inh	Vif inh	Pemphigus Ab inh	N-glyco inh	ATG4B inhibitor
O=C(O)c1ccccc1C(=O)NCC(O)c1ccccc1 (stereo not drawn)	-5	0	-22	104	2	3
CCCc1cc(C(=O)Nc2ccc(CC)cc2)no1	-3	/	-3	102	-4	0
CC(C)=C(C#N)c1nc2ccccc2s1	/	-3	6	127	1	2
Cc1cc(C)cc(NC(=O)COC(=O)COc2ccc(N(C)S(=O)(=O)c3cccs3)cc2)c1	-19	-1	50*	96	2	-14
CCOC(=O)C1CCCN(C(=O)c2cc(S(=O)(=O)Nc3ccccc3OC)ccc2C)C1 (stereo not drawn)	-6	-4	8	102	1	5
CCOC(=O)c1sc(N=NC2=C(O)CC(C)(C)CC2=O)c(C(=O)OCC)c1C	-20	-5	-3	130	3	8
CC(C)C(=O)Nc1ccc(C(=O)N/N=C/C2CC3C=CC2C3)cc1 (stereo not drawn)	-19	-3	58*	84	-2	0
COc1cc2c(cc1OC)C(c1cccs1)N(C(=O)c1cccc(S(=O)(=O)N(C)C)c1)CC2 (stereo not drawn)	-2	0	-5	102	32*	0
COc1cc(C(=O)N2CCN(c3cc(Cl)ccc3Cl)CC2)cc(OC)c1OC	-7	/	-2	114	15	-4
CCN1C(=O)NC(c2ccccc2)C1=O (stereo not drawn)	-5	/	81*	90	1	-2
Cc1ccc(C(=O)Nc2ccc(N3CCOCC3)nc2N2CCOCC2)cc1	-5	1	0	98	2	7
Cc1cccc(C(=O)Nc2cc(Cl)ccc2-n2cncn2)c1[N+](=O)[O-]	-2	1	9	92	1	1
N#CC1=C(SCc2ccccc2)NC(=O)CC1c1cccc(O)c1 (stereo not drawn)	-5	-1	-10	83*	-2	6
CCCCOc1ccc(C(C)NC(=O)CCS(=O)(=O)Cc2ccccc2Cl)cc1 (stereo not drawn)	-5	-1	6	13*	-2	15
O=C(O)c1ccc(-n2ncc3c2/C(=C\c2cccc([N+](=O)[O-])c2)CC3)cc1	-3	11	-11	34*	5	1
CCOC(=O)c1c(NC(=O)c2cc3n(n2)C(C(F)(F)F)CC(c2cccs2)N3)sc(C)c1C (stereo not drawn)	-5	1	0	122	98*	5
O=C(COC(=O)c1cc(Cl)ccc1[N+](=O)[O-])NC1CC1	-3	1	56*	/	-1	0
Cc1cccc2nc(CSc3nc4ccc([N+](=O)[O-])cc4[nH]3)c(Br)n12	-8	-2	54*	94	2	25
CCCCn1c(N)c(N(CCC(C)C)C(=O)COC(=O)c2sccc2C)c(=O)[nH]c1=O	-5	-2	1	104	1	-3
CCCC(=O)NC(c1ccccc1OC)c1ccc2cccnc2c1O (stereo not drawn)	/	-5	0	99	-9	-6
COc1ccc2[nH]c3c(NCc4ccco4)ncnc3c2c1	/	/	/	/	/	4
O=C(O)c1ccc(N/N=C/c2ccc(-c3ccccc3Cl)o2)cc1	+	/	-1	97	-11	5
NC(=O)c1ccc(C(F)(F)F)n(Cc2ccc(Cl)cc2)c1=O	-9	-1	-9	101	-5	-2
CCOc1ccc2c(C)c(C(=O)O)oc2c1OCC	-4	-1	55*	107	2	-6
CCN(CC)S(=O)(=O)c1ccc(NC2=NS(=O)(=O)c3ccccc32)cc1	-9	-1	2	98	-2	-12
SMILES	CaV13 ICDI inh	NSD2 inh	Vif inh	Pemphigus Ab inh	N-glyco inh	ATG4B inhibitor
O=C(c1cc(-c2ccccc2O)on1)N1CCOCC1	-7	5	-5	/	-1	-7
C[C@@H]1CN([C@@H](C)CO)S(=O)(=O)c2ccc(Br)cc2O[C@@H]1CN(C)C(=O)C1CC1	-5	/	-2	84*	0	/
CCCCOc1cccc2c(=O)n(CC(=O)Nc3ccc4c(c3)OCCO4)ccc12	-5	/	73*	/	1	/
O=C(Nc1ccc(Oc2c(F)c(F)c(F)c(F)c2F)cc1)OC1CCN2Cc3ccccc3N=C12 (stereo not drawn)	/	/	-9	113	29*	10
COc1ccc(NC(=O)CN(C)CC(=O)Nc2ccc(N3CCOCC3)cc2)c([N+](=O)[O-])c1	-7	-3	14	67*	1	0
COc1ccc(CCNc2c3ccccc3nc3ccccc23)cc1OC	-3	9	-2	102	84*	-6
COC(=O)C1=CN(C)C=C(C(=O)OC)C1c1ccccc1Cl	36*	-4	29	72	2	-9
Cc1ccc2oc(C(=O)NCc3ncc(C)[nH]3)c(C)c2c1	-2	3	9	108	29*	-4
Cc1cccc(N2CCN(C(=O)C3CCN(S(=O)(=O)c4c(C)noc4C)CC3)CC2C)c1 (stereo not drawn)	-2	2	-14	46*	-3	-6
COc1ccc(/C=C2/C(=O)N(Cc3ccccc3)N=C2C)cc1	-17	3	13	106	3	2
COc1ccc(-c2cc(C(F)(F)F)n3nc(C(=O)NCc4ccco4)c(Cl)c3n2)cc1	-3	0	157*	104	0	-4
COc1ccc(C(=O)c2sc3nc(C)cc(-c4cccs4)c3c2N)cc1OC	-16	-1	176*	125	-1	18
O=C(Nc1ccc(F)c(Cl)c1)c1csc([C@H]2C[C@H](O)[C@@H](CO)O2)n1	-6	1	54*	/	-2	/
COc1ccc(NCC(=O)N/N=C2\CCc3ccccc32)cc1	0	5	1	106*	1	2
CCc1ccccc1CNC(=O)C1CCC(CNS(=O)(=O)c2cccc3cccnc23)CC1 (stereo not drawn)	/	-1	/	/	/	/
Cc1cccn2c(=O)c3cc(C(=O)NCCc4ccccc4)c(=N)n(CCCn4ccnc4)c3nc12	33*	0	-2	105	11	-10
Cn1c(=O)n(C)c2cc(NS(=O)(=O)c3ccc4c(c3)CCCC4)ccc21	-9	6	-8	86	37*	-4
CC(C)C[C@H](N)C(=O)N1CCC(C(=O)N[C@H](C(=O)NC(C)c2ccccc2)C(C)C)CC1 (stereo partly drawn)	/	/	-16	101	0	-9
O=c1oc2cc(O)ccc2cc1-c1nc2ccccc2o1	38*	-18	10	/	-4	/
COc1ccc(-c2cc(C)nc(SCc3cccc(C(=O)O)c3)n2)cc1	-6	-1	-1	77	1	10

High-throughput results: PubChem, several laboratories
